# In all, about 410,000 compounds went through this assay and about 2,000 (0.49%) were called active. Not shown: some 8% with an inconclusive outcome. For the sample, actives were picked, then their nearest neighbours and some compounds at random. A number with no mark means an inactive call. Calls follow the shape of the full dose curve; tested in HEK293 reporter line.
# Experiment: qHTS Assay for Foot and Mouth Disease Virus Antivirals: Primary Screen against the MLPCN compound library; also: nearly all actives have a fitted effect of over 55% in size
# Settings: FMDV antiviral cell-based qHTS; series mostly up to 57.9 µM; activity, negative = inhibition: at the top concentration
# Potency is read from the fitted curve at half-maximal effect.
SMILES,"activity, negative = inhibition [%]",Potency
COCC(=O)N1CCC2(CC1)CCN(c1ccc(-c3ccccc3)cc1)CC2,-32.7,
COc1ccc(C(CC(=O)Nc2cc([N+](=O)[O-])ccc2OC)c2ccccc2)cc1 (centres undefined),-39,
OC[C@@H]1CN(Cc2ccc(Cl)cc2)C[C@H](n2cnc3c(NC4CCCC4)ncnc32)O1,-33.7,
COc1ccc(CC(=O)Nc2nc(-c3ccc(OC)c(OC)c3)cs2)cc1OC,-36.1,
N#C/C(=C\c1ccc(OCc2ccc(C(=O)O)cc2)cc1)C(=O)N1CCOCC1,,10 µM (active)
COc1cccc(/C=N/NC(=O)c2nc(-c3ccccc3)cc(-c3ccccc3)n2)c1,-37.4,
Cc1cc(=O)[nH]c(N/N=C/C2=C(N3CCOCC3)C(=C\c3ccc(Cl)cc3)/CC2)n1,-36.7,
Cc1cc(NC(=O)c2ccc(N(C)S(=O)(=O)c3ccccc3)cc2)no1,-30.5,
Cc1cc(C(=O)Nc2nc(C)c(C(=O)N(C)C)s2)ccc1[N+](=O)[O-],,15.8 µM (active)
O=C(Nc1sc2c(c1C(=O)Nc1ccc(Cl)cc1)CCCC2)c1cccs1,-28.2,
CCC(C)n1c(S(=O)(=O)O)nc2ccccc21 (centres undefined),-41.2,
CC(C)c1ccc(/C=N/Nc2ccc(C(=O)O)cc2)cc1,-98.8,
CC(C)c1cccc(C(C)C)c1NC(=O)CNCC(O)c1ccccc1 (centres undefined),-30.4,
O=C(COc1ccc(F)cc1)Nc1ccc2nc(SCC(=O)N3CCc4ccccc43)sc2c1,-35.2,
Cc1ccc(OCc2nc(-c3ccccn3)no2)c(Br)c1,,20 µM (active)
CC[C@H]1c2[nH]c3ccc(C(C)C)cc3c2[C@@H]2CCN3C(=O)CCC[C@H]1[C@H]23,-33.7,
CCc1cccc(C)c1NC(=O)c1cc2ccccc2o1,-43,
CCOc1ccc(CNC(=O)CCCn2ccc3cc(S(=O)(=O)N4CCCC4)ccc32)cc1,-31.1,
CCOc1ccccc1N1CCN(CC(=O)Nc2ccccc2C(=O)NC2CC2)CC1,-36.1,
CCc1ccc(NC(=O)CSCc2nc(N)nc(Nc3ccccc3CC)n2)cc1,-34.6,
CC(C)(C)OC(=O)N1CCCC(C(=O)Nc2cccc(C(=O)NCc3ccccc3)c2)C1 (centres undefined),-40.2,
COc1ccc(C)cc1NC(=O)C1CCN(S(=O)(=O)c2ccccc2)CC1,-30.9,

SMILES,"activity, negative = inhibition [%]",Potency
Cc1ccc(-c2cc(-c3ccc(F)cc3)nc(N)c2C#N)o1,-34.5,
Cc1nc2nc(-c3ccc(Cl)cc3)cn2nc1C,,10 µM (active)
Cc1nc2ccccc2c2oc(C(=O)N3CC(C)CC(C)C3)cc12 (centres undefined),-10.3,
CC12CN(C(=O)c3ccco3)CC(c3ccccc3)(CN(C(=O)c3ccco3)C1)C2=O,-31,
CC(=O)NNC(=S)NC(=O)C(c1ccccc1)c1ccccc1,-36.8,
CC1=C/C(=C(/c2cc(C)c(O)c(Br)c2)c2ccccc2S(=O)(=O)O)C=C(Br)C1=O,,17.8 µM (active)
O=C(CSC1=NCCS1)N1CCN(c2ccccc2)CC1,-31.3,
COc1cc(/C=C(\C#N)c2nc3ccccc3[nH]2)cc(Cl)c1OCc1ccccc1Cl,-41.7,
CC(C)(C)n1ncc2c(=O)n(CC(=O)Nc3ccc(Cl)cc3)cnc21,-38.5,
Cc1cc(C(=O)C(=O)N(C)C)c(C)n1-c1ccc([N+](=O)[O-])cc1,-31.5,
c1csc(Cn2nnnc2CN2CCN(c3nc4ccccc4s3)CC2)c1,,17.8 µM (active)
CCCNS(=O)(=O)c1cc(Br)cc2c1N(C(=O)CC)CC2,109,
O=C(NC(c1ccccc1)c1ccccc1)c1ccc(S(=O)(=O)C(F)F)cc1,-31.9,
COCCn1c(C)cc(C(=O)COC(=O)c2ccc[nH]c2=O)c1C,-45.2,
COc1ccc(CCN(C)C(=O)c2cc(S(=O)(=O)N3CCCCC3)ccc2Cl)cc1OC,-31,
CCN1CCN(c2cc(-c3ccccc3)nc3cc(-c4cccc(F)c4)nn23)CC1,-31.5,
Brc1ccc([C@H]2C=C[C@H]3CCCN4CC[C@H]2[C@@H]3[C@]42CO2)cc1,-43.9,
Cc1cc(CN(C)C(=O)c2cc(COc3ccc4ncccc4c3)on2)on1,-33.2,
O=C(/C=C\Nc1ccccn1)c1ccccc1,,10 µM (active)
O=C(NCc1ccc(F)cc1)c1cc(Sc2ccc(F)cc2F)nc2ccccc12,-34,
Cc1ccccc1CN1C2=NCCN2c2ccccc21,-33.6,
COc1cc(OC)c(OC)cc1CN1CCc2nc(N3CCN(c4ncccn4)CC3)ncc2C1,-25.8,

SMILES,"activity, negative = inhibition [%]",Potency
COc1cccc(N2CCN(C(=O)c3ccc4c(Cl)c5c(nc4c3)CCCC5)CC2)c1,-40.7,
CC(=O)OC1CC2C(C)(C)C(O)CC[C@@]2(C)C2CC[C@@]3(C)C(c4ccoc4)OC(=O)C4OC43[C@]12C (some centres undefined),-31.4,
Cc1ccccc1C(=O)N(Cc1nc(-c2ccc(Cl)cc2)no1)C(C)C,-30.6,
COc1ccc(C(=O)Nc2ccc(N3CCN(C(=O)c4ccccc4C)CC3)cc2)cc1,-19.6,
Cc1cc(C)cc(-n2c(SCC(=O)Nc3cccc(F)c3)nc3c([nH]c4ccccc43)c2=O)c1,-38.8,
COc1ccc(NC(=O)CN(C)C(=O)c2cccc(S(=O)(=O)N3CCN(c4ccccc4)CC3)c2)cc1,-12,
Cc1cc(-c2nc3cc(F)ccc3s2)ccc1N,,12.6 µM (active)
Cc1ccc(/C=C2/C(=N)N3N=C(CC(=O)N4CCCC4)SC3=NC2=O)o1,-19.8,
COc1ccc(C(=O)Nc2onc3c2CCCC3)cc1,,12.6 µM (active)
COc1cc(-c2cc(NC=O)c3ncc(-c4cccc(C(F)(F)F)c4)n3c2)cc(OC)c1OC,-31.8,
CCOc1cc(/C=N/Nc2cc(C)nc(-n3nc(C)cc3C)n2)ccc1O,-42.3,
O=C(c1ccco1)N1CCN(c2ncnc3c2[nH]c2ccc(Br)cc23)CC1,,31.6 µM (active)
O=C(Nc1cccc(C(F)(F)F)c1)c1ccc2c(c1)nnn2C1CCCC1,,12.6 µM (active)
COc1ccc(C(=O)NCc2cc(C)nc3ccccc23)cc1,-41.5,
COc1ccc(CN2C(=O)NC(=O)/C(=C/c3ccoc3)C2=O)cc1,-38,
COc1ccc(-c2ccc(C(=O)N3CCN(C)CC3)c3occc23)c(C)c1,-36.9,
Cc1ccccc1CS(=O)(=O)c1ccc(C(=O)N2CCOCC2)cc1[N+](=O)[O-],-30.7,
Cc1ccccc1CS(=O)(=O)c1cn(CC(=O)N2CCC(C)CC2)c2ccccc12,-30.3,
CC1(C)Cc2ccccc2-c2nnc(-c3ccc4ccccc4n3)n21,-33.4,
CC(C)Oc1ccc(CNC(=O)c2cccc(NC(=O)N3CCSc4ncccc43)c2)cc1,,20 µM (active)
